Potency, outcome and activity change, negative = cytotoxicity data for 13 compounds are collected here from PubChem BioAssay (NCATS).

What all share (assay): Primary qHTS to identify gynecologic anti-cancer compounds using libraries of approved drugs and bioactive compounds (AID 1345084); further: nearly all actives have a fitted effect of over 55% in size
For one assay, the system named is C33A. As to conditions: Gynecologic cancer cell panel viability, ATPlite luminescence, 48 h; series mostly up to 57.5 µM. The method in brief: (§1)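 Cells, 1,000 per well, were allowed to settle for 16 h at 37 C before compound addition. Five concentrations were tested for 48 h, and viability was read by ATPlite luminescence after 15 min at room temperature.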
The next assay relates to CAOV3. As to conditions: Gynecologic cancer cell panel viability, ATPlite luminescence, 48 h; series mostly up to 57.5 µM. The method in brief:
as §1

The next assay deals with CASKI. As to conditions: Gynecologic cancer cell panel viability, ATPlite luminescence, 48 h; series mostly up to 57.5 µM. The method in brief:
as §1
For orientation: In ATP-based viability assays light output follows the ATP content of the culture.

A further assay has as its system Es-2. As to conditions: Gynecologic cancer cell panel viability, ATPlite luminescence, 48 h; series mostly up to 57.5 µM. The method in brief: as §1
The subject of another assay is HeLa. As to conditions: Gynecologic cancer cell panel viability, ATPlite luminescence, 48 h; series mostly up to 57.5 µM. The method in brief: as §1
The subject of another assay is Hek293T. As to conditions: Gynecologic cancer cell panel viability, ATPlite luminescence, 48 h, control line for the selectivity index; series mostly up to 57.5 µM. The method in brief:
as §1

The test system of a further assay is JEG-3. As to conditions: Gynecologic cancer cell panel viability, ATPlite luminescence, 48 h; series mostly up to 57.5 µM. The method in brief:
as §1

The subject of the next assay is OV90. As to conditions: Gynecologic cancer cell panel viability, ATPlite luminescence, 48 h; series mostly up to 57.5 µM. The method in brief: as §1
The next assay deals with PA-1. As to conditions: Gynecologic cancer cell panel viability, ATPlite luminescence, 48 h; series mostly up to 57.5 µM. The method in brief:
as §1

Another assay relates to SKOV3. As to conditions: Gynecologic cancer cell panel viability, ATPlite luminescence, 48 h; series mostly up to 57.5 µM. The method in brief: as §1
In another assay the test system is Tov-21-G. As to conditions: Gynecologic cancer cell panel viability, ATPlite luminescence, 48 h; series mostly up to 57.5 µM. The method in brief: as §1
In the next assay the test system is Tov112D. As to conditions: Gynecologic cancer cell panel viability, ATPlite luminescence, 48 h; series mostly up to 57.5 µM. The method in brief:
as §1

Records with an inconclusive call do not appear. Unmarked numbers belong to inactive results. The source made the active and inactive calls. The call rests on the fitted dose curve; in most records, active means well fitted cell-killing curve with a large enough effect; inconclusive means small, poorly fitted or top-dose-only effect, or effect the other way; inactive means flat fitted curve, though single readings scatter.
On the % scale 0 is the no-effect control and ±100 the full control effect; potency means the concentration at half of the fitted maximal effect.

Take `COc1cncc(C#Cc2ccccn2)c1`: the Potency result in the assay with C33A, with CAOV3, in the assay on Es-2, in the assay with HeLa, in the assay with Hek293T and in the assay on JEG-3 was “inactive” throughout. Further, the Potency result in the assay with OV90, with PA-1, in the assay with SKOV3, in the assay with Tov-21-G and in the assay with Tov112D was “inactive” each time. Further, the outcome in the assay with CASKI was inactive.

As to `CNc1nc(Nc2cn(C(C)(C)C#N)nc2C)ncc1C(F)(F)F`, the Potency entry with C33A, in the assay on CAOV3, with Es-2, in the assay with HeLa, in the assay on Hek293T and in the assay on JEG-3 was “inactive” in each case. The Potency entry with OV90, in the assay on PA-1, in the assay with SKOV3, with Tov-21-G and in the assay with Tov112D was “inactive” in each case. For the same compound, the compound was called inactive in the assay with CASKI.

Turning to `C=C(C)C(O)COc1ccc(CC(=O)O)cc1` (stereo unspecified), the Potency result in the assay with C33A, in the assay on CAOV3, in the assay on Es-2, in the assay with HeLa, with Hek293T and in the assay on JEG-3 was “inactive” throughout. The Potency result in the assay with OV90, in the assay on PA-1, in the assay on SKOV3, in the assay with Tov-21-G and with Tov112D was “inactive” throughout. In the assay with CASKI, the call was inactive.

As to `CCOC(=O)C(CCc1ccccc1)NC(C)C(=O)N1Cc2ccccc2CC1C(=O)O` (stereo unspecified), the Potency entry with C33A, with CAOV3, in the assay with Es-2, in the assay on HeLa, with Hek293T and in the assay with JEG-3 was “inactive” each time. Besides, the Potency result with OV90, in the assay with PA-1, in the assay with SKOV3, in the assay on Tov-21-G and in the assay on Tov112D was “inactive” each time. Further, in the assay on CASKI, the call was inactive.

Consider `COc1cc(C)c(C(=O)O[C@@H]2[C@H](O)[C@@H](CO)O[C@H]2n2ccc(=O)[nH]c2=O)c(OC)c1`, for which the Potency result in the assay with C33A, with CAOV3, with Es-2, in the assay with HeLa, in the assay on Hek293T and with JEG-3 was “inactive” throughout. The Potency entry in the assay with OV90, with PA-1, with SKOV3, with Tov-21-G and in the assay with Tov112D was “inactive” each time. The compound was classed as inactive in the assay with CASKI.

Regarding `CC(C)C[C@H](NC(=O)[C@@H]1O[C@H]1C(=O)O)C(=O)NCCCCN=C(N)N`, the Potency entry in the assay with C33A, in the assay on CAOV3, with Es-2, in the assay on HeLa, in the assay with Hek293T and in the assay with JEG-3 was “inactive” in each case. Further, the Potency entry with PA-1, with SKOV3, in the assay with Tov-21-G and with Tov112D was “inactive” in each case. Moreover, in the assay with CASKI, the compound was classed as inactive. Further, the Potency in the assay on OV90 is 28.2 µM (active).

In the case of `CC1(C)CC[C@]2(C(=O)O)[C@H](O)C[C@]3(C)C(=CCC4[C@@]5(C)CC[C@H](O[C@@H]6OC[C@@H](O)[C@H](O)[C@H]6O)[C@@](C)(C(=O)O)C5CC[C@]43C)[C@@H]2C1` (stereo partly specified), the Potency entry with C33A, in the assay on CAOV3, with Es-2, with HeLa, in the assay with Hek293T and with JEG-3 was “inactive” in each case. In addition, the Potency entry in the assay on OV90, in the assay on PA-1, with SKOV3, with Tov-21-G and in the assay on Tov112D was “inactive” throughout. Also, in the assay with CASKI, the call was inactive.

Take `C[C@@H]1C[C@@H](O)[C@@]23CO[C@]2(CO)CCC[C@@H]3[C@@]12C[C@@H](c1ccoc1)OC2=O`: the Potency result in the assay with C33A, in the assay with CAOV3, in the assay with Es-2, in the assay with HeLa, in the assay on Hek293T and in the assay with JEG-3 was “inactive” throughout. In addition, the Potency entry in the assay with OV90, with PA-1, in the assay on SKOV3, with Tov-21-G and in the assay with Tov112D was “inactive” throughout. The call with CASKI was inactive.

For `C[C@H]1[C@H](C)C[C@@H](C(=O)O)C2CC[C@]3(C)C(=CC[C@@H]4[C@@]5(C)CC[C@H](O)C(C)(C)[C@@H]5CC[C@]43C)[C@@H]21` (stereo partly specified), the Potency result in the assay with C33A, in the assay on CAOV3, in the assay on Es-2, in the assay on HeLa, in the assay on Hek293T and with JEG-3 was “inactive” throughout. For the same compound, the Potency result with OV90, in the assay with PA-1, in the assay with SKOV3, in the assay on Tov-21-G and with Tov112D was “inactive” in each case. In addition, in the assay with CASKI, the call was inactive.

Regarding `O=C(O)CC1CCC(c2ccc(-c3ccc(Nc4ccc(C(F)(F)F)nc4)cn3)cc2)CC1` (stereo unspecified), the Potency result in the assay with C33A, with CAOV3, in the assay with Es-2, with HeLa, with Hek293T and in the assay on JEG-3 was “inactive” throughout. For the same compound, the Potency entry in the assay with OV90, in the assay with PA-1, with SKOV3, in the assay with Tov-21-G and in the assay with Tov112D was “inactive” each time. In the assay on CASKI, the outcome was inactive.

For `C=C1CC/C=C(/C(=O)O)CCC2C1CC2(C)C` (stereo unspecified), the Potency entry in the assay on C33A, in the assay on CAOV3, in the assay with Es-2, with HeLa, in the assay on Hek293T and in the assay on JEG-3 was “inactive” in each case. The Potency entry in the assay on OV90, with PA-1, in the assay with SKOV3, in the assay on Tov-21-G and in the assay on Tov112D was “inactive” in each case. For the same compound, the call in the assay on CASKI was inactive.

Take `C[C@@H]1O[C@@H](O[C@H]2[C@H](O[C@H]3[C@H](O[C@H]4CC[C@@]5(C)C(CC[C@]6(C)C5CC=C5[C@@H]7CC(C)(C)C[C@@H](O)[C@]7(C)CC[C@]56C)[C@@]4(C)CO)O[C@H](C(=O)O)[C@@H](O)[C@@H]3O)O[C@H](C(=O)O)[C@H](O)[C@@H]2O)[C@H](O)[C@H](O)[C@H]1O` (stereo partly specified): the activity change, negative = cytotoxicity was 8.86% [at 11.6 µM] in the assay on C33A; -0.141% [at 11.6 µM] with CAOV3; 16.2% [at 11.6 µM] in the assay on CASKI; -1.06% [at 11.6 µM] in the assay with Es-2; 4.67% [at 11.6 µM] in the assay with HeLa; 5.2% [at 11.6 µM] with Hek293T. In addition, the activity change, negative = cytotoxicity in the assay with JEG-3 is 7.1% [at 11.6 µM]; with OV90 it was 2.01% [at 11.6 µM]; in the assay on PA-1, 0.484% [at 11.6 µM]; with SKOV3, 10.8% [at 11.6 µM]; in the assay on Tov-21-G, 13.2% [at 11.6 µM]; in the assay with Tov112D, 5.35% [at 11.6 µM].

Take `CCCc1[nH]nc2c1C(c1cc(Cl)cc(Cl)c1O)C(C#N)=C(N)O2` (stereo unspecified): the Potency result in the assay with C33A, with CAOV3, in the assay with Es-2, with HeLa, in the assay on Hek293T and with JEG-3 was “inactive” each time. In addition, the Potency result with OV90, in the assay on PA-1, in the assay with SKOV3, in the assay on Tov-21-G and in the assay on Tov112D was “inactive” throughout. Besides, the outcome in the assay with CASKI was inactive.
